For 79 compounds, cytotoxicity call results are on record in the antibiotic and cytotoxicity screens of Wong et al. (2023).

About 3,300 (8.5%) of roughly 39,000 compounds were called active. For the sample, actives were picked, then their nearest neighbours and some compounds at random.

This experiment concerns HepG2. As to the kind of experiment: cytotoxicity call (relative viability < 0.9). The settings on record: 10 µM.
On to `COC(=O)/C=C/C(=O)OC`, for which the cytotoxicity call is “inactive”.

With `COc1cc2c(cc1OC)C1C(=O)c3ccc4c(c3OC1CO2)C=CC(C)(C)O4` (centres undefined), the cytotoxicity call is “active”.

For the compound `CCCCc1oc2ccccc2c1C(=O)c1cc(I)c(OCCN(CC)CC)c(I)c1.Cl`, the cytotoxicity call was “active”.

Consider `N#CCCn1c(CC(N)=O)nc2ccccc21`, for which the cytotoxicity call is “inactive”.

As to `C[C@@H]1CN([C@@H](C)CO)C(=O)c2cc(NC(=O)Nc3cccc4ccccc34)ccc2O[C@@H](C)CCCCO[C@@H]1CN(C)Cc1ccccc1`, the cytotoxicity call is “active”.

Take `C[C@H]1CN([C@@H](C)CO)C(=O)c2cc(NC(=O)CCCCCC(=O)Nc3ccccc3N)ccc2O[C@@H]1CN(C)CC1CCCCC1`: the cytotoxicity call is “inactive”.

`C[C@@H]1CN([C@@H](C)CO)C(=O)c2cc(NC(=O)C3CCCCC3)ccc2O[C@@H](C)CCCCO[C@@H]1CN(C)C(=O)Nc1ccc(C(F)(F)F)cc1`: the cytotoxicity call is “inactive”.

In the case of `C[C@@H]1CN([C@@H](C)CO)C(=O)c2cc(NS(=O)(=O)c3ccc(Cl)cc3)ccc2O[C@@H](C)CCCCO[C@@H]1CN(C)C(=O)Cc1ccccc1`, the cytotoxicity call was “inactive”.

For the compound `COCC(=O)N1C[C@H](C)[C@H](OC)CN(C)C(=O)c2cc(NC(=O)c3ccc(OC)cc3)ccc2OC[C@@H]1C`, the cytotoxicity call was “inactive”.

Take `CCc1nc2ccc(C(=O)Nc3ccc(OC)c(OC)c3)cn2c1N(CC)Cc1cccc(Br)c1`: the cytotoxicity call is “inactive”.

As for `COc1ccc(CN(C)C[C@H]2OCCCC[C@H](C)Oc3ccc(NC(=O)c4ccccc4)cc3C(=O)N([C@H](C)CO)C[C@H]2C)cc1`, the cytotoxicity call is “inactive”.

In the case of `C[C@H]1CN([C@@H](C)CO)S(=O)(=O)c2ccc(C#Cc3ccccc3)cc2O[C@@H]1CN(C)C(=O)CN(C)C`, the cytotoxicity call was “inactive”.

For the compound `CCCN(CCC)C(=O)C(CCC(=O)O)NC(=O)c1ccccc1` (centres undefined), the cytotoxicity call is “inactive”.

Regarding `OC[C@H]1O[C@H](n2cnc3cncnc32)[C@@H](O)[C@@H]1O`, the cytotoxicity call is “active”.

As to `C[C@@H]1CN([C@H](C)CO)C(=O)Cc2cc(NC(=O)Nc3ccc(C(F)(F)F)cc3)ccc2O[C@H]1CN(C)S(C)(=O)=O`, the cytotoxicity call was “inactive”.

For the compound `Cc1[nH]c(/C=C2\C(=O)Nc3ccc(S(=O)(=O)Cc4c(Cl)cccc4Cl)cc32)c(C)c1C(=O)N1CCC[C@@H]1CN1CCCC1`, the cytotoxicity call is “active”.

As to `C[C@H](CO)N1C[C@H](C)[C@H](CN(C)Cc2ccccc2)Oc2ccc(NC(=O)Cn3cnnn3)cc2C1=O`, the cytotoxicity call is “inactive”.

Turning to `O=C(CCCCCNC(=O)OC[C@]12N=C3SCc4ccccc4CN3[C@H](c3ccccc3O1)[C@H]2COC(=O)c1ccccc1)NO`, the cytotoxicity call was “inactive”.

`COc1ccc(NC(=O)Nc2ccc3c(c2)CC(=O)N([C@H](C)CO)C[C@@H](C)[C@H](CN(C)Cc2ccc(-c4ccccc4)cc2)O3)cc1`: the cytotoxicity call was “inactive”.

As to `C[C@@H]1CN([C@H](C)CO)C(=O)c2cc(C#Cc3ccc(F)cc3)cnc2O[C@@H]1CN(C)CC1CCOCC1`, the cytotoxicity call is “inactive”.

As to `O=C(Nc1ccc(-c2nc3ccc(NC(=O)c4ccc(NC(=O)c5cccc6ccccc56)cc4)cc3[nH]2)cc1)c1ccc(NC(=O)c2cccc3ccccc23)cc1`, the cytotoxicity call is “inactive”.

As for `COc1ccc(S(=O)(=O)N(C)C[C@@H]2OCCCC[C@H](C)Oc3ccc(NC(=O)Nc4ccccc4)cc3C(=O)N([C@H](C)CO)C[C@@H]2C)cc1`, the cytotoxicity call is “inactive”.

For `C[C@@H]1CN([C@@H](C)CO)C(=O)c2cc(NS(=O)(=O)c3ccc(Cl)cc3)ccc2O[C@@H](C)CCCCO[C@H]1CN(C)S(=O)(=O)c1ccccc1`, the cytotoxicity call was “inactive”.

Regarding `C[C@H]1CN([C@@H](C)CO)S(=O)(=O)c2ccc(C#Cc3cccnc3)cc2O[C@@H]1CN(C)C(=O)Nc1ccc2c(c1)OCO2`, the cytotoxicity call was “inactive”.

With `C[C@H](CO)N1C[C@H](C)[C@@H](CN(C)S(=O)(=O)c2ccc(Cl)cc2)OCCCC[C@H](C)Oc2ccc(NC(=O)Nc3ccccc3)cc2C1=O`, the cytotoxicity call was “inactive”.

For `O=C(O)c1cc(=O)cc(C(=O)O)o1`, the cytotoxicity call is “inactive”.

In the case of `C[C@@H]1CN([C@H](C)CO)C(=O)Cc2cc(NC(=O)Cc3cn(C)c4ccccc34)ccc2O[C@H]1CN(C)Cc1ccc(Cl)c(Cl)c1`, the cytotoxicity call was “inactive”.

With `Cc1cc(C)nc(NS(=O)(=O)c2ccc(NC(=O)c3cccn(OCc4ccc(F)cc4)c3=O)cc2)n1`, the cytotoxicity call is “inactive”.

With `COc1ccc(S(=O)(=O)Nc2ccc3c(c2)C(=O)N([C@H](C)CO)C[C@@H](C)[C@H](CN(C)Cc2ccc(C(F)(F)F)cc2)OCCCC[C@H](C)O3)cc1`, the cytotoxicity call was “inactive”.

In the case of `Cc1noc(C)c1S(=O)(=O)Nc1cccc2c1O[C@@H](CN(C)S(=O)(=O)c1ccc(Cl)cc1)[C@@H](C)CN([C@@H](C)CO)C2=O`, the cytotoxicity call is “inactive”.

`COc1ccc(S(=O)(=O)N(C)C[C@@H]2OCCCC[C@H](C)Oc3ccc(NC(=O)Nc4c(C)noc4C)cc3C(=O)N([C@@H](C)CO)C[C@H]2C)cc1`: the cytotoxicity call is “inactive”.

For `Cc1noc(C)c1NC(=O)N(C)C[C@@H]1Oc2c(NC(=O)Nc3cccc4ccccc34)cccc2C(=O)N([C@@H](C)CO)C[C@@H]1C`, the cytotoxicity call is “inactive”.

Turning to `C[C@@H]1CN([C@@H](C)CO)C(=O)c2cc(C#CC3(O)CCCC3)cnc2O[C@H]1CN(C)S(=O)(=O)c1ccc(F)cc1`, the cytotoxicity call was “inactive”.

For the compound `O=C1C=C(O)C(=O)c2ccccc21`, the cytotoxicity call was “inactive”.

Consider `COc1ccc(-c2cnc3c(c2)C(=O)N([C@H](C)CO)C[C@@H](C)[C@H](CN(C)C(=O)C2CCOCC2)O3)cc1`, for which the cytotoxicity call is “inactive”.

As for `C[C@H]1CN([C@@H](C)CO)C(=O)c2cc(-c3ccc(C#N)cc3)cnc2O[C@@H]1CN(C)C(=O)Nc1ccc(C(F)(F)F)cc1`, the cytotoxicity call was “inactive”.

With `Cc1ccc(S(=O)(=O)Nc2ccc3c(c2)C(=O)N([C@H](C)CO)C[C@H](C)[C@@H](CN(C)C(=O)NC2CCCCC2)OCCCC[C@H](C)O3)cc1`, the cytotoxicity call is “inactive”.

On to `Cc1noc(C)c1S(=O)(=O)N(C)C[C@H]1OCCCC[C@@H](C)Oc2ccc(NC(=O)Nc3ccc(F)cc3)cc2C(=O)N([C@H](C)CO)C[C@@H]1C`, for which the cytotoxicity call is “inactive”.

Take `COc1ccc(NC(=O)Nc2ccc3c(c2)C(=O)N([C@@H](C)CO)C[C@@H](C)[C@@H](CN(C)S(=O)(=O)c2ccc(F)cc2)OCCCC[C@H](C)O3)cc1`: the cytotoxicity call was “inactive”.

Consider `CN1CCN(C(=O)C[C@H]2CC[C@H]3[C@@H](COC[C@@H](O)CN3C(=O)C3CC3)O2)CC1`, for which the cytotoxicity call was “inactive”.

`C[C@@H]1CN([C@@H](C)CO)C(=O)Cc2cc(NS(=O)(=O)c3cccs3)ccc2O[C@H]1CN(C)Cc1ccc(Cl)c(Cl)c1`: the cytotoxicity call was “inactive”.

`COc1ccc(NC(=O)Nc2ccc3c(c2)C(=O)N([C@@H](C)CO)C[C@@H](C)[C@H](CN(C)S(=O)(=O)c2ccc(OC)cc2)OCCCC[C@H](C)O3)cc1`: the cytotoxicity call was “inactive”.

For the compound `COc1ccc(S(=O)(=O)N(C)C[C@@H]2Oc3ccc(NC(=O)CCCN(C)C)cc3C(=O)N([C@@H](C)CO)C[C@H]2C)cc1`, the cytotoxicity call was “inactive”.

`COc1ccc(S(=O)(=O)N(C)C[C@@H]2Oc3cc(-c4ccccc4OC)ccc3S(=O)(=O)N([C@@H](C)CO)C[C@H]2C)cc1`: the cytotoxicity call is “inactive”.

For `Cn1c(=O)c2[nH]c(-[n+]3ccc(C(=O)O)cc3)nc2n(C)c1=O`, the cytotoxicity call was “active”.

With `C[C@H]1CN([C@@H](C)CO)C(=O)c2cccc(NC(=O)c3cnccn3)c2O[C@H]1CN(C)S(=O)(=O)c1ccc(Cl)cc1`, the cytotoxicity call was “inactive”.

Take `C[C@H](CO)N1C[C@H](C)[C@H](CN(C)Cc2ccncc2)Oc2c(NS(=O)(=O)c3ccc(F)cc3)cccc2C1=O`: the cytotoxicity call was “inactive”.

`C[C@H](CO)N1C[C@H](C)[C@@H](CN(C)S(=O)(=O)c2ccc(Cl)cc2)Oc2ccc(NC(=O)CCCN(C)C)cc2CC1=O`: the cytotoxicity call is “inactive”.

Take `C[C@@H]1CN([C@@H](C)CO)C(=O)c2cccc(NC(=O)c3ccc(-c4nccs4)cc3)c2O[C@@H]1CN(C)C(=O)Nc1ccc2c(c1)OCO2`: the cytotoxicity call is “inactive”.

For `C[C@H](CO)N1C[C@H](C)[C@H](CN(C)Cc2ccc(Oc3ccccc3)cc2)Oc2ccc(NC(=O)Nc3ccc(F)cc3)cc2CC1=O`, the cytotoxicity call is “active”.

`C[C@@H]1CN([C@@H](C)CO)C(=O)c2cc(NC(=O)C3CC3)ccc2O[C@@H]1CN(C)C(=O)Nc1ccc2c(c1)OCO2`: the cytotoxicity call is “inactive”.

`C[C@H](CO)N1C[C@H](C)[C@@H](CN(C)Cc2ccncc2)OCCCC[C@H](C)Oc2ccc(NC(=O)NC3CCCCC3)cc2C1=O`: the cytotoxicity call was “inactive”.

Consider `CNC(=O)c1c(O)c2ccccc2n(C)c1=O`, for which the cytotoxicity call was “active”.

For the compound `O=C(O)C=CC=Cc1ccccc1`, the cytotoxicity call was “inactive”.

Consider `c1ccc(Oc2nnc(-c3ccccc3)c3ccccc23)cc1`, for which the cytotoxicity call is “inactive”.

For `C[C@@H]1CCCCO[C@H](CN(C)C(=O)Nc2ccc(C(F)(F)F)cc2)[C@@H](C)CN([C@H](C)CO)C(=O)c2cc(NC(=O)Nc3ccc(F)cc3)ccc2O1`, the cytotoxicity call was “active”.

As to `C[C@H]1CCCCO[C@@H](CN(C)C(=O)C2CCCCC2)[C@@H](C)CN([C@@H](C)CO)C(=O)c2cc(NC(=O)Nc3ccc(F)cc3)ccc2O1`, the cytotoxicity call was “active”.

In the case of `C[C@@H]1CCCCO[C@H](CN(C)C(=O)Nc2ccc(C(F)(F)F)cc2)[C@@H](C)CN([C@@H](C)CO)C(=O)c2cc(NS(=O)(=O)c3ccc(Cl)cc3)ccc2O1`, the cytotoxicity call is “inactive”.

With `COc1ccc2c3c([nH]c2c1)[C@@H](CO)N(C[C@]13CCN(CC1)Cc1cc(on1)-c1ccccc1)C(=O)Nc1ccc(cc1)F`, the cytotoxicity call was “inactive”.

On to `CC(C)(C)OC(=O)CC[C@@]12N=C(c3ccc(OCCCO)cc3)O[C@@H]1c1ccccc1CN(C(=O)c1ccccc1)C2=O`, for which the cytotoxicity call was “active”.

Regarding `C[C@H](CO)N1C[C@H](C)[C@@H](CN(C)Cc2ccc(C(=O)O)cc2)Oc2c(NC(=O)C3CCOCC3)cccc2C1=O`, the cytotoxicity call was “inactive”.

For `C[C@@H]1CCCCO[C@@H](CN(C)S(=O)(=O)c2cccs2)[C@@H](C)CN([C@@H](C)CO)C(=O)c2cc(NC(=O)c3ccccc3)ccc2O1`, the cytotoxicity call was “inactive”.

As for `COc1ccc(CN(C)C[C@H]2Oc3c(NC(=O)Nc4ccc(C(F)(F)F)cc4)cccc3C(=O)N([C@@H](C)CO)C[C@@H]2C)cc1`, the cytotoxicity call is “inactive”.

`COc1ccc(S(=O)(=O)Nc2ccc3c(c2)C(=O)N([C@H](C)CO)C[C@H](C)[C@@H](CN(C)Cc2ccc(-c4ccccc4)cc2)O3)cc1`: the cytotoxicity call was “inactive”.

For the compound `NNC(=O)c1ccncc1.Nc1ccc(C(=O)O)c(O)c1`, the cytotoxicity call was “active”.

In the case of `C[C@@H]1CN([C@@H](C)CO)C(=O)c2cc(NC(=O)Cn3cnnn3)ccc2O[C@@H]1CN(C)C(=O)Nc1cccc2ccccc12`, the cytotoxicity call was “inactive”.

Turning to `O=C1O[C@H](c2ccccc2)[C@H](c2ccccc2)N2[C@H]1[C@@H](C(=O)NC[C@@H](O)c1ccccc1)[C@]1(C(=O)Nc3ccc(C#CC4=CCCCC4)cc31)[C@H]2c1ccccc1OCCO`, the cytotoxicity call is “active”.

Consider `Cc1noc(C)c1NC(=O)Nc1ccc2c(c1)C(=O)N([C@H](C)CO)C[C@H](C)[C@@H](CN(C)C(=O)Nc1ccccc1)OCCCC[C@H](C)O2`, for which the cytotoxicity call is “inactive”.

For `Cc1ccc(S(=O)(=O)Nc2ccc3c(c2)C(=O)N([C@H](C)CO)C[C@@H](C)[C@H](CN(C)C(=O)Nc2cccc4ccccc24)O3)cc1`, the cytotoxicity call was “active”.

`C[C@@H]1CCCCO[C@H](CN(C)C)[C@@H](C)CN([C@H](C)CO)C(=O)c2cc(NC(=O)Nc3ccc(C(F)(F)F)cc3)ccc2O1`: the cytotoxicity call was “inactive”.

Take `CC(=O)N(C)C[C@H]1Oc2ncc(C#C[C@@H](C)O)cc2C(=O)N([C@H](C)CO)C[C@H]1C`: the cytotoxicity call was “inactive”.

With `COc1ccc(CN(C)C[C@H]2OCCCC[C@@H](C)Oc3ccc(NC(=O)NC(C)C)cc3C(=O)N([C@H](C)CO)C[C@@H]2C)cc1`, the cytotoxicity call was “inactive”.

For `C[C@H](CO)N1C[C@H](C)[C@@H](CN(C)C(=O)Nc2ccc(C(F)(F)F)cc2)OCCCC[C@H](C)Oc2ccc(NS(C)(=O)=O)cc2C1=O`, the cytotoxicity call is “inactive”.

For the compound `CO[C@H]1CN(C)C(=O)c2cc(NC(=O)C3CC3)ccc2OC[C@@H](C)N(C(=O)C2CCOCC2)C[C@H]1C`, the cytotoxicity call is “inactive”.

As to `O=C(N[C@H]1CC=CC[C@H](CC(=O)N(CCO)Cc2ccccc2)C(=O)N[C@H](Cc2ccccc2)COC1=O)OCC1c2ccccc2-c2ccccc21`, the cytotoxicity call is “inactive”.

Regarding `C[C@@H]1CN([C@H](C)CO)C(=O)c2cc(NC(=O)Nc3ccc(C(F)(F)F)cc3)ccc2O[C@@H](C)CCCCO[C@@H]1CN(C)C(=O)NC1CCCCC1`, the cytotoxicity call was “inactive”.

In the case of `C[C@H](CO)N1C[C@H](C)[C@@H](CN(C)Cc2ccc(C(=O)Nc3ccccc3N)cc2)Oc2ccc(NC(=O)Cc3cn(C)c4ccccc34)cc2CC1=O`, the cytotoxicity call was “inactive”.

For the compound `C=CCOC(=O)[C@@H]1[C@@H]2C=C[C@@]3(O2)[C@@H]1C(=O)N(CCCCCCO)[C@H]3C(=O)N(CC=C)Cc1ccccc1`, the cytotoxicity call is “active”.

For `CC(C)C[C@H]1NC(=O)[C@@H](CCCN)NC(=O)[C@H](C(C)C)NC(=O)[C@H]2CCCN2C(=O)[C@@H](Cc2ccccc2)NC(=O)[C@@H](CC(C)C)NC(=O)[C@@H](CCCN)NC(=O)[C@H](C(C)C)NC(=O)[C@H]2CCCN2C(=O)[C@@H](Cc2ccccc2)NC1=O`, the cytotoxicity call is “active”.
